Measured values published in PubChem BioAssay.
Activity calls are given as the source filed them.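 Rule for the calls, unless noted: active = GFP response above 150% of the DMSO level; inconclusive = fewer than 70 events counted for a yeast strain; inactive = the rest.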

Tests used:
[1] = hit retest on RPL19A-GFP reporter strain – cell-based, S. cerevisiae, flow cytometry, cherry picks, mother/daughter gates, confirmation (AID 2270;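 active = GFP response below 50% of the DMSO control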); conditions: 3 h, at 10 µM, stronger effect = lower value, 100 = same GFP as DMSO wells
[2] = yeast TOR pathway reporter LAP4-GFP change – cell-based, cherry picks, flow cytometry, mother/daughter gates, confirmation (AID 2271;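 active = GFP response above 150% of the DMSO control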;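 note: ratio of sample to DMSO plate mean so 100% equals DMSO level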); conditions: S. cerevisiae LAP4-GFP strain, 3 h, at 10 µM, stronger effect = higher value, 100 means same as DMSO control
[3] = TOR pathway reporter MEP2-GFP, retest of hits – S. cerevisiae, flow cytometry GFP, cherry picks, confirmation (AID 2272;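 active = GFP response above 150% of the DMSO control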;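 note: ratio of well signal to plate DMSO mean so 100% equals DMSO level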); conditions: S. cerevisiae MEP2-GFP strain, 3 h, at 10 µM, stronger effect = higher value
[4] = yeast AGP1-GFP fluorescence change, single-dose – cell-based, flow cytometry, S. cerevisiae, cherry picks, confirmation (AID 2273);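 note: median GFP channel fluorescence over the whole cell population gate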; conditions: S. cerevisiae AGP1-GFP strain, 3 h, at 10 µM
[5] = TOR pathway CIT2 reporter hit retest – S. cerevisiae, GFP fusion, cherry picks, mother/daughter gates, confirmation (AID 2274); conditions: S. cerevisiae CIT2-GFP strain, flow cytometry, 3 h, at 10 µM, stronger effect = higher value
[6] = reduced mouse 2C T cell binding to pMHC/ICAM-1 vesicles – MLPCN validation set, flow cytometry, LFA-1/ICAM-1 modulator project, pilot screen (AID 2523;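 active = response below a set limit, under 55% cells CD8-positive and vesicle-bound, and CD8 cells' 90th-percentile brightness under 279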;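 for vesicle binding response: mean PE anti-B7-1 fluorescence of CD8+ cells relative to row control; 100% = QL9-loaded vesicles with DMSO vehicle in the same plate row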); conditions: 2C mouse CD8+ T cells, at 7 µM, stronger effect = lower value; double positive events: measured here: CD8+/vesicle+ event percentage
[7] = target: Integrin beta-1 (Homo sapiens) + Integrin alpha-4 (Homo sapiens) (UniProt P13612+P05556); assay: alpha4beta1 integrin LIBS antibody binding reduction – U937 cells, HUTS-21 mAb, flow cytometry, validation set, VLA-4 allosteric modulator project, pilot screen (AID 2674;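 active = inhibition above 50%, about 3 SD of the validation set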;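 note: antibody binding induced by the VLA-4 ligand LDV present at three times its Kd; 0% = LDV ligand with antibody and no compound and 100% = antibody without LDV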); conditions: HUTS-21 LIBS mAb binding, at 6.7 µM, stronger effect = higher value, binding induced by LDV ligand
Sequence of Integrin beta-1 (Homo sapiens) + Integrin alpha-4 (Homo sapiens) (P05556 whole entry, looked up): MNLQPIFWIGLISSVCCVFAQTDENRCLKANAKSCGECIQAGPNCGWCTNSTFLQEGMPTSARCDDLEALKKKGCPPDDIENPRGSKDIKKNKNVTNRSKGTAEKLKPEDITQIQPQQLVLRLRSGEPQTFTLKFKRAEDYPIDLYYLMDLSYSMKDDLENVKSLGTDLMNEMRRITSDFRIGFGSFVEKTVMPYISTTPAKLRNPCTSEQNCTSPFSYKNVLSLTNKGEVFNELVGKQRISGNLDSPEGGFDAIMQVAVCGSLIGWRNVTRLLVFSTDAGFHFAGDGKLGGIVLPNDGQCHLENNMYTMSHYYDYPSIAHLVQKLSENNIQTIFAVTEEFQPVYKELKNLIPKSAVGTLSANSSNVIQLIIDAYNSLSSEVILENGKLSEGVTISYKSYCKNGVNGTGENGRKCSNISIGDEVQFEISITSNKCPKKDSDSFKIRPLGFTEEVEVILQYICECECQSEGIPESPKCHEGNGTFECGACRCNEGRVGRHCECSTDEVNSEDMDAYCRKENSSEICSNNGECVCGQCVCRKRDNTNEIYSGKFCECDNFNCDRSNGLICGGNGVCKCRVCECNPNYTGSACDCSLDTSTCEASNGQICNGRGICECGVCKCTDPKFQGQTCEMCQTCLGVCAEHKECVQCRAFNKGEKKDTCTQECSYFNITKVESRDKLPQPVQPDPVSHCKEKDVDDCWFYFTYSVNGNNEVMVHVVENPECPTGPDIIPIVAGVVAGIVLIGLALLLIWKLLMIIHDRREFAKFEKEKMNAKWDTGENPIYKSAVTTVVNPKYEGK
Sequence of Integrin beta-1 (Homo sapiens) + Integrin alpha-4 (Homo sapiens) (P13612 whole entry, looked up): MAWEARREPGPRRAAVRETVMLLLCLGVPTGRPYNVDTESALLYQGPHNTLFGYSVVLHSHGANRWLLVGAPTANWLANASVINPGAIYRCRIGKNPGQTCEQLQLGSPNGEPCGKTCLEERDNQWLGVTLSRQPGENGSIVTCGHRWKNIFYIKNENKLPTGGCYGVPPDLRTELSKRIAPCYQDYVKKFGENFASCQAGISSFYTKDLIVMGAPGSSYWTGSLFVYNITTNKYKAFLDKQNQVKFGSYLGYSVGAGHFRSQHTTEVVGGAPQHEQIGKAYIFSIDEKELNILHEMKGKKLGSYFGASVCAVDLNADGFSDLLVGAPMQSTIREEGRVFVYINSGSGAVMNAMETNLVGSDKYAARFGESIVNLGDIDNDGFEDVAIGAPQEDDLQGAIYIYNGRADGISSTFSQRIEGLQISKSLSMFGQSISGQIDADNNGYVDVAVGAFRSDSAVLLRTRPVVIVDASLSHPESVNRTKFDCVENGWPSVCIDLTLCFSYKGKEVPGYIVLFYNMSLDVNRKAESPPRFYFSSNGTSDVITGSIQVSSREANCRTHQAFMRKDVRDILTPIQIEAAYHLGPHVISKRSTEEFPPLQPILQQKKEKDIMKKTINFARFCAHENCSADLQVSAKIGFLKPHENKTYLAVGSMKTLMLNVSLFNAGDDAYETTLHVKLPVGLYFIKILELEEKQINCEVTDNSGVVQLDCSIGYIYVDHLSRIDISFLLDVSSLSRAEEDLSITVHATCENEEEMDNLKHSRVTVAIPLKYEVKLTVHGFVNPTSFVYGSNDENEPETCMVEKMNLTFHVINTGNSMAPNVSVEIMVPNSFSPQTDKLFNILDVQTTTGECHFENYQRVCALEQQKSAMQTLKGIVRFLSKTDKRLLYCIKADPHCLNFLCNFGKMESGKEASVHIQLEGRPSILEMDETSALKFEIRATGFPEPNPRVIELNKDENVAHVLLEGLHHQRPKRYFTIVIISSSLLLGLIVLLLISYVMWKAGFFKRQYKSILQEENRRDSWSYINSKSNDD

[8] = calorie-restriction mimetic ROS inhibitors, yeast – validation compound set, pilot screen (AID 2706;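 active = superoxide response below 65% of plate, a cut near 3 SD across the whole screen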;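 note: yeast exposed to compound for one week at 30 degrees C before staining; 100% = mean of all compound wells on the same plate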); conditions: S. cerevisiae aging, superoxide DHE fluorescence; at 10 µM, stronger effect = lower value
[9] = target: Beta-adrenergic receptor kinase 1 (Homo sapiens) (UniProt P25098); assay: GRK2 binders displacing RNA aptamer, biochemical, validation, human GRK2, bead flow cytometry (AID 488806;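 active = aptamer binding inhibition above 30%, about 3 SD of noise from non-fluorescent compounds; inactive = inhibition at or below 30%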); conditions: bead-bound GRK2, FAM-aptamer displacement, at 10 µM, stronger effect = higher value
Sequence of Beta-adrenergic receptor kinase 1 (Homo sapiens) (P25098 whole entry, looked up): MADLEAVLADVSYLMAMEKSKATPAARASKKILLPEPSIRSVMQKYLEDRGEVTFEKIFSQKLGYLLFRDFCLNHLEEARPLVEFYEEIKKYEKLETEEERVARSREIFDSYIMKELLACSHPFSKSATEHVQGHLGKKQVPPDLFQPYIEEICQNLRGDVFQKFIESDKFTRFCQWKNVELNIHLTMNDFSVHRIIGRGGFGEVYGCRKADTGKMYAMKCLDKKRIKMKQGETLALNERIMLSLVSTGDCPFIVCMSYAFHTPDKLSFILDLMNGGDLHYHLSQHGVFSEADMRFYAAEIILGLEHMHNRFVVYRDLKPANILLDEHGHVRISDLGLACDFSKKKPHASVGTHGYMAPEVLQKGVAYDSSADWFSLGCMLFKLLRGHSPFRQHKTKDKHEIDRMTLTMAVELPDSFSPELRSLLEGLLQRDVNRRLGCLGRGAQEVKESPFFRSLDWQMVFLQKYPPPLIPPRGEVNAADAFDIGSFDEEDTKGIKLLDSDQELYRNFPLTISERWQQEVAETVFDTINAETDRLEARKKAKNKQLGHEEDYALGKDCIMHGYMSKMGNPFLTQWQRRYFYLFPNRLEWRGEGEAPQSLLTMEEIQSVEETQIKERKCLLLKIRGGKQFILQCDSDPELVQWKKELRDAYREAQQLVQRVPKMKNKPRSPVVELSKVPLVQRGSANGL

[10] = target: Beta-2 adrenergic receptor (Homo sapiens) (UniProt P07550); assay: agonist-induced loss of surface beta2AR – cell-based, FAP fluorogen, flow cytometry, validation set, pilot screen (AID 504459;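 active = percent response above 42, roughly 3 SD of non-fluorescent test compounds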;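 note: agonist-driven loss of surface beta2AR via internalization measured by FAP dye flow cytometry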); conditions: Am2.2-beta2AR cells, at 10 µM, stronger effect = higher value
Sequence of Beta-2 adrenergic receptor (Homo sapiens) (P07550 whole entry, looked up): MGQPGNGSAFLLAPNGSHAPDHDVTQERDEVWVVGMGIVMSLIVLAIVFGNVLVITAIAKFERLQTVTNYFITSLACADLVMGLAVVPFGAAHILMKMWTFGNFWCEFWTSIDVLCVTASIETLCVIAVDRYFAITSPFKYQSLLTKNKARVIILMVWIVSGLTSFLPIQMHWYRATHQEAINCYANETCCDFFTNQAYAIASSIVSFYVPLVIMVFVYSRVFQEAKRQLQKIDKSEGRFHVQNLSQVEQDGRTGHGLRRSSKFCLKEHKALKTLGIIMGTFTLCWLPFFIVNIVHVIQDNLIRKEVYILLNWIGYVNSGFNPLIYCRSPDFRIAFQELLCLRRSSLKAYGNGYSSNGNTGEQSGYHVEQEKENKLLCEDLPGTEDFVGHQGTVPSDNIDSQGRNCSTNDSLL

[11] = target: AP-2 complex subunit beta (Homo sapiens) (UniProt P63010); assay: beta-arrestin/AP2 interaction blockers – biochemical, validation set, GST-AP2 beads, flow cytometry, pilot screen (AID 504541;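 active = inhibition above 54%, about 3 SD of non-fluorescent compounds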;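 note: AP2 carries R879A mutation and is captured from E. coli lysate; bead-bound FITC arrestin peptide fluorescence measuring arrestin peptide binding to AP2; 0% = DMSO wells and 100% = excess unlabeled arrestin peptide control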); conditions: FITC arrestin peptide, at 10 µM, stronger effect = higher value, AP2 beta2 appendage fragment, R879A mutant
Sequence of AP-2 complex subunit beta (Homo sapiens) (P63010 whole entry, looked up, the tested form may be a part, one chain of several): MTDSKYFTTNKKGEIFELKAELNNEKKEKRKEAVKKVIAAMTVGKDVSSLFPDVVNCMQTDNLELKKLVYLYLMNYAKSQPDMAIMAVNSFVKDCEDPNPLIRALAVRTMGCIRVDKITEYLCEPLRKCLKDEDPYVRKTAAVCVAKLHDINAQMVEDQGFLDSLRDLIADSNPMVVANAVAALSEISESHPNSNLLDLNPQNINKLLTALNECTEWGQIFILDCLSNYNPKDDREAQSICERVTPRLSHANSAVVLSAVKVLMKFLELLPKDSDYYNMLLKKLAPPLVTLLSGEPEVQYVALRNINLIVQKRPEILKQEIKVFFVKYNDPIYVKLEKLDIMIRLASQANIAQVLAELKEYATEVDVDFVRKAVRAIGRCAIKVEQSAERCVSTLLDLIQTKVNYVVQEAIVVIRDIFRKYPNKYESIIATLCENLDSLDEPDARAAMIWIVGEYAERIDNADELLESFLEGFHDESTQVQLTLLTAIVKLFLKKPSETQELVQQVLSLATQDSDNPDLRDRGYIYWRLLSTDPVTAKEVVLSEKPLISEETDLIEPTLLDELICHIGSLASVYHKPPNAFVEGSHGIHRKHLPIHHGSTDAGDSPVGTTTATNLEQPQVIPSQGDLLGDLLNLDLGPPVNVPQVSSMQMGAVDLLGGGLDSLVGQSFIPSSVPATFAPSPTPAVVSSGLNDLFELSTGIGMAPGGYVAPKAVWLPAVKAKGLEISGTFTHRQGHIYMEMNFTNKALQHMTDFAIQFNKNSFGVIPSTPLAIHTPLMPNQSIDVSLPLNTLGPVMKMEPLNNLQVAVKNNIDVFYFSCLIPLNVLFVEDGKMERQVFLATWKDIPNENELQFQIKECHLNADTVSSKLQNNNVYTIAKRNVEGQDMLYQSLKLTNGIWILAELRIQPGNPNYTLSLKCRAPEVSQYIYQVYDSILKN

[12] = cytosolic pH regulators acting via V-ATPase – S. cerevisiae, pHLuorin, HTS validation (AID 504600; in the data active = response above about 15%;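 note: plate controls were DMSO for no effect and reference compound for full effect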); conditions: V-ATPase proton transport, at 10 µM, stronger effect = higher value
[13] = tested on: anti-desmoglein-3 scFv antibody binding to human DSG3; assay: blockers of pathogenic pemphigus antibody–desmoglein-3 binding – biochemical, validation compound set, bead-based, flow cytometry, pilot screen (AID 588368;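 active = binding below the plate cutoff, the plate median minus 3 SD, with a reading above zero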;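 note: signal is the median channel fluorescence of bead-bound GFP antibody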); conditions: Protein G beads, DSG3-Fc, scFv-GFP binding, at 10 µM, stronger effect = lower value
[14] = Nile Red efflux blockade in pump-expressing yeast – validation compound set, multiplex, phenotypic, pilot screen (AID 588506;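 active = efflux inhibition above 0.42, the validation set average plus 4 SD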;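 note: Nile Red retained in cells so higher fluorescence means more efflux inhibition; 0 = negative control wells and 1 = enniatin B 25 µM full block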); conditions: S. cerevisiae pump-expressing triplex, Nile Red efflux flow cytometry; at 10 µM; stronger effect = higher value; the pumps come from Candida albicans
[15] = target: ATP-binding cassette sub-family B member 6 (Homo sapiens) (UniProt Q9NP58); assay: blockers of ABCB6-driven porphyrin uptake – K562-ABCB6 cells, flow cytometry, validation set, pilot screen (AID 588550;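 active = inhibition above the screen-wide mean plus 3 SD, about 51%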;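 note: 0% = DMSO wells and 100% = benzethonium chloride 70 µM positive control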); conditions: K562-ABCB6 porphyrin accumulation, 1 h, at 10 µM, stronger effect = higher value
Sequence of ATP-binding cassette sub-family B member 6 (Homo sapiens) (Q9NP58 whole entry, looked up): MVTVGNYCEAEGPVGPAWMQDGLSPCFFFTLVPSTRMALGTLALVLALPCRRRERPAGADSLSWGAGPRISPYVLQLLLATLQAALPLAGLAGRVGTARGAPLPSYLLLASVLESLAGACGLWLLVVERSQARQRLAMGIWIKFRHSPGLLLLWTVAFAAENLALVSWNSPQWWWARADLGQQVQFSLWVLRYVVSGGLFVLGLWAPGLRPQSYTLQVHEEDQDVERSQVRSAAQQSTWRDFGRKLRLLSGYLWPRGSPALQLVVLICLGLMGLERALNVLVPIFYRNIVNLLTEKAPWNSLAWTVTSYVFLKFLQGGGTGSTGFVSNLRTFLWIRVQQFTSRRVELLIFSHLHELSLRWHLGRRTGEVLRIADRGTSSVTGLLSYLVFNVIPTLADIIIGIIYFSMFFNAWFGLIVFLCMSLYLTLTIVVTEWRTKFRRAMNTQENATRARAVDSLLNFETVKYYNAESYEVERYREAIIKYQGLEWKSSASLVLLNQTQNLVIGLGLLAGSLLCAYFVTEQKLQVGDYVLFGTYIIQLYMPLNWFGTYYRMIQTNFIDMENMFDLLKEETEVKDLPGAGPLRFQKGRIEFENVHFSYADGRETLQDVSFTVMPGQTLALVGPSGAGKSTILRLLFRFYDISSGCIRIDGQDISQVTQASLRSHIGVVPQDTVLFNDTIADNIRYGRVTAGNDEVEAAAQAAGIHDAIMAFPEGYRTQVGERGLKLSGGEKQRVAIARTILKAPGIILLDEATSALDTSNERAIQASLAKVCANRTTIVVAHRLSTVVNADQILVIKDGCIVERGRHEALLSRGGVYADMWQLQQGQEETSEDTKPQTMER

[16] = AML differentiation inducers, ER-HoxA9 marrow cells – cell-based, GFP/MAC1 double positive, flow cytometry, validation set, primary screen (AID 588685;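 active = differentiation response of at least 50%, scaled between solvent and reference control, from cells with both markers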;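 note: compound exposure lasts four days before antibody staining and flow analysis; 0% = DMSO wells and 100% = 5 µM fulvestrant positive control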); conditions: stronger effect = higher value, normalized: vehicle 0, fulvestrant 100
[17] = measured here: mother cell gate
[18] = measured here: daughter cell gate response
[19] = measured here: mother cell gate response
[20] = measured here: daughter cell gate

With `Oc1ccc(COCc2ccccc2)c2cccnc12` the GFP response vs DMSO [1] was 98% (inactive), the GFP response vs DMSO [1, 17] was 93.8% and the GFP response relative to DMSO [2] was 149% (inactive). For the same compound, the GFP response relative to DMSO [2, 18] was 138%, the GFP response relative to DMSO [2, 19] was 152% and the GFP response vs DMSO [3] was 114% (inactive). The GFP response, % of DMSO [4] was 98.6% (inactive), the GFP response, % of DMSO [5] was 95.8% (inactive) and the GFP response, % of DMSO [5, 20] was 101%. The GFP response, % of DMSO [5, 17] was 91.5%, the double positive events [6] was 65.9% and the vesicle binding response [6] was 129% (inactive). The inhibition [7] was -0.43% (inactive), the superoxide response (% of plate) [8] was 75.4% (inactive) and the aptamer binding inhibition [9] was 0% (inactive). The response [10] was -7.8% (inactive), the inhibition [11] was -1% (inactive) and the response [12] was 2.93% (inactive). For the same compound, the binding (% of control) [13] was 101% (inactive), the efflux inhibition (fraction of control) [14] was 0.12 (inactive) and the inhibition [15] was 1% (inactive). For the same compound, the differentiation response [16] was 40.8% (inactive).

For `Cc1cccc(CS(=O)(=O)c2ncc(Cl)c(C(=O)Nc3nnc(C(C)C)s3)n2)c1`, the GFP response vs DMSO [1] was 96.7% (inactive), the GFP response relative to DMSO [2] was 106% (inactive) and the GFP response relative to DMSO [2, 18] was 108%. For the same compound, the GFP response relative to DMSO [2, 19] was 105%, the GFP response vs DMSO [3] was 99.3% (inactive) and the GFP response, % of DMSO [4] was 102% (inactive). For the same compound, the GFP response, % of DMSO [5] was 103% (inactive), the GFP response, % of DMSO [5, 20] was 99.3% and the GFP response, % of DMSO [5, 17] was 104%.

In the case of `Cc1ccccc1NC(=O)COC(=O)c1cc(=O)c2ccccc2o1`, the GFP response vs DMSO [1] was 99.7% (inactive), the GFP response vs DMSO [1, 17] was 104% and the GFP response relative to DMSO [2] was 98.7% (inactive). The GFP response relative to DMSO [2, 18] was 98.7%, the GFP response relative to DMSO [2, 19] was 86% and the GFP response vs DMSO [3] was 97.8% (inactive). For the same compound, the GFP response, % of DMSO [4] was 95.4% (inactive) and the GFP response, % of DMSO [5] was 104% (inactive).

In the case of `CCC(=O)Nc1ccc(NC(=O)c2cc3ccccc3o2)c(OC)c1`, the GFP response vs DMSO [1] was 100% (inactive), the GFP response relative to DMSO [2] was 94.4% (inactive) and the GFP response relative to DMSO [2, 18] was 95.9%. For the same compound, the GFP response relative to DMSO [2, 19] was 96.2%, the GFP response vs DMSO [3] was 101% (inactive) and the GFP response, % of DMSO [4] was 100% (inactive). For the same compound, the GFP response, % of DMSO [5] was 94.4% (inactive), the GFP response, % of DMSO [5, 20] was 95.6% and the GFP response, % of DMSO [5, 17] was 88.2%.

With `CC1=C/C(=N\OS(=O)(=O)c2ccccc2)C(C)=CC1=O` the GFP response vs DMSO [1] was 79.2% (inactive), the GFP response vs DMSO [1, 17] was 66.3% and the GFP response relative to DMSO [2] was 262% (active). For the same compound, the GFP response relative to DMSO [2, 18] was 136%, the GFP response relative to DMSO [2, 19] was 243% and the GFP response vs DMSO [3] was 118% (inactive). For the same compound, the GFP response, % of DMSO [4] was 108% (inactive), the GFP response, % of DMSO [5] was 98.8% (inactive) and the GFP response, % of DMSO [5, 20] was 117%. The GFP response, % of DMSO [5, 17] was 88.2%.

With `CCOC(=O)C(C(=O)OCC)C(C(=O)OCC)N1CCOCC1` (centres undefined) the GFP response vs DMSO [1] was 74.1% (inactive), the GFP response vs DMSO [1, 17] was 61.4% and the GFP response relative to DMSO [2] was 182% (active). The GFP response relative to DMSO [2, 18] was 158%, the GFP response relative to DMSO [2, 19] was 165% and the GFP response vs DMSO [3] was 108% (inactive). The GFP response, % of DMSO [4] was 90.2% (inactive), the GFP response, % of DMSO [5] was 86.1% (inactive) and the GFP response, % of DMSO [5, 20] was 105%. It also gave a GFP response, % of DMSO [5, 17] of 72.5%.

For `Cc1ccc(NC(=O)c2ccc(Cl)c(N3C(=O)C=CC3=O)c2)cc1`, the GFP response vs DMSO [1] was 86.1% (inactive), the GFP response vs DMSO [1, 17] was 69.8% and the GFP response relative to DMSO [2] was 217% (active). For the same compound, the GFP response relative to DMSO [2, 19] was 186%, the GFP response vs DMSO [3] was 129% (inactive) and the GFP response, % of DMSO [4] was 97.1% (inactive). The GFP response, % of DMSO [5] was 84.9% (inactive).

With `O=C(Nc1c(-c2ccccc2)nc2c(Br)cc(Br)cn12)c1ccco1` the GFP response vs DMSO [1] was 94.5% (inactive), the GFP response vs DMSO [1, 20] was 94.7% and the GFP response vs DMSO [1, 17] was 92.1%. The GFP response relative to DMSO [2] was 92.9% (inactive), the GFP response vs DMSO [3] was 103% (inactive) and the GFP response, % of DMSO [4] was 98.8% (inactive). The GFP response, % of DMSO [5] was 100% (inactive), the GFP response, % of DMSO [5, 20] was 85.2% and the GFP response, % of DMSO [5, 17] was 90.4%.
